Values joined by “and” are separate entries in the source; they are usually repeats but may differ in a detail not shown here. Equal values may be shown once. The campaign covered roughly 5,500 compounds. About 2,000 (36%) were called active. About 18% were inconclusive and are not listed. Rule as the data show it: active = normalized growth mostly below about 0.91 (no sharp cut-off); inconclusive = no clear call, values can overlap the other calls; inactive = mostly above about 0.92. The list shows a part of the results.
Assay: chemical genetic growth profiling, strain panel (AID 1159580);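 also: tested at 20 µM; growth read once vehicle control cultures reached saturation at 30 °C; 1 = growth at the plate median or of vehicle wells; lower values mean less growth of the strain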
Conditions: S. cerevisiae deletion strains, growth OD

Measured: normalized growth

CC(=O)[C@H]1CCC2C3CC=C4C[C@@H](O)CC[C@]4(C)C3CC[C@@]21C (stereo partly specified)
0.754 (active) and 0.958 (inactive): locus YJL095W, strain BCK1, stronger effect = lower value
active: locus YAL026C, strain drs2, stronger effect = lower value 0.788 | locus YCL069W, strain vba3, stronger effect = lower value 0.897 | locus YDR137W, strain rgp1, stronger effect = lower value 0.518 | locus YDR195W, strain ref2 1.28 [resistant] | locus YDR392W, strain spt3, stronger effect = lower value 0.335 | locus YER155C, strain BEM2 (second series), stronger effect = lower value 0.774 | locus YGL253W, strain hxk2, stronger effect = lower value 0.9 | locus YGR252W, strain gcn5, stronger effect = lower value 0.65 | locus YHR142W, strain chs7, stronger effect = lower value 0.862 | locus YJL166W, strain qcr8, stronger effect = lower value 0.895
inactive: locus YAL013W, strain DEP1, stronger effect = lower value 0.999 | locus YAL021C, strain ccr4, stronger effect = lower value 0.958 | locus YAL030W, strain snc1, stronger effect = lower value 0.956 | locus YBL061C, strain skt5, stronger effect = lower value 0.981 | locus YBR009C, strain hhf1, stronger effect = lower value 0.929 | locus YBR021W, strain FUR4, stronger effect = lower value 0.962 | locus YBR023C, strain chs3, stronger effect = lower value 0.969 | locus YBR171W, strain sec66, stronger effect = lower value 0.996 | locus YBR229C, strain ROT2, stronger effect = lower value 1.01 | locus YBR231C, strain swc5, stronger effect = lower value 0.955 | locus YBR279W, strain paf1, stronger effect = lower value 0.981 | locus YCL011C, strain gbp2, stronger effect = lower value 0.947 | locus YCL016C, strain dcc1, stronger effect = lower value 0.95 | locus YCL029C, strain bik1, stronger effect = lower value 0.966 | locus YCR088W, strain abp1, stronger effect = lower value 1.02 | locus YDL005C, strain med2, stronger effect = lower value 1 | locus YDL035C, strain GPR1, stronger effect = lower value 0.863 | locus YDL040C, strain nat1, stronger effect = lower value 1.01 | locus YDL074C, strain BRE1, stronger effect = lower value 0.836 | locus YDL101C, strain DUN1, stronger effect = lower value 0.985 | locus YDL134C, strain PPH21, stronger effect = lower value 0.957 | locus YDL185W, strain tfp1, stronger effect = lower value 1.02 | locus YDL192W, strain arf1, stronger effect = lower value 1.02 | locus YDR001C, strain nth1, stronger effect = lower value 1.02 | locus YDR069C, strain doa4, stronger effect = lower value 0.965 | locus YDR101C, strain arx1, stronger effect = lower value 1.01 | locus YDR150W, strain NUM1, stronger effect = lower value 1.01 | locus YDR159W, strain sac3, stronger effect = lower value 0.927 | locus YDR162C, strain NBP2, stronger effect = lower value 0.958 | locus YDR297W, strain sur2, stronger effect = lower value 0.973 | locus YDR318W, strain mcm21, stronger effect = lower value 0.94 | locus YDR334W, strain swr1, stronger effect = lower value 1.03 | locus YDR335W, strain msn5, stronger effect = lower value 0.958 | locus YDR388W, stronger effect = lower value 0.981 | locus YDR502C, strain sam2, stronger effect = lower value 0.943 | locus YEL003W, strain gim4, stronger effect = lower value 0.938 | locus YEL037C, strain rad23, stronger effect = lower value 0.976 | locus YEL061C, strain CIN8 (second series), stronger effect = lower value 1.01 | locus YEL061C, strain CIN8, stronger effect = lower value 1.01 | locus YER015W, strain faa2, stronger effect = lower value 0.939 | locus YER016W, strain bim1, stronger effect = lower value 0.996 | locus YER110C, stronger effect = lower value 1.03 | locus YER111C, strain swi4, stronger effect = lower value 1.01 | locus YER155C, strain BEM2, stronger effect = lower value 1.01 | locus YER167W, strain BCK2, stronger effect = lower value 0.926 | locus YFR010W, strain ubp6, stronger effect = lower value 1.05 | locus YGL078C, strain dbp3, stronger effect = lower value 1.02 | locus YGL086W, strain mad1, stronger effect = lower value 0.944 | locus YGL167C, strain pmr1, stronger effect = lower value 0.996 | locus YGL173C, strain kem1, stronger effect = lower value 0.923 | locus YGL227W, strain vid30, stronger effect = lower value 1.01 | locus YGL240W, strain doc1, stronger effect = lower value 0.982 | locus YGL248W, strain PDE1, stronger effect = lower value 0.962 | locus YGR078C, strain PAC10, stronger effect = lower value 0.879 | locus YGR135W, strain pre9, stronger effect = lower value 0.904 | locus YGR229C, strain SMI1, stronger effect = lower value 0.958 | locus YHR013C, strain ard1, stronger effect = lower value 0.948 | locus YHR027C, strain rpn1, stronger effect = lower value 0.961 | locus YHR030C, strain SLT2, stronger effect = lower value 0.95 and 0.954 | locus YHR079C, strain IRE1 (second series), stronger effect = lower value 0.998 | locus YHR079C, strain IRE1, stronger effect = lower value 0.988 | locus YHR094C, strain hxt1, stronger effect = lower value 1.03 | locus YHR129C, strain ARP1, stronger effect = lower value 1.01 | locus YHR200W, strain rpn10, stronger effect = lower value 0.965 | locus YIL066C, strain RNR3, stronger effect = lower value 0.865 | locus YIL073C, strain SPO22, stronger effect = lower value 0.807 | locus YIL125W, strain kgd1, stronger effect = lower value 1.03 | locus YIR030C, strain dcg1, stronger effect = lower value 1.04 | locus YJL092W, strain hpr5, stronger effect = lower value 0.97 | locus YJL095W, strain BCK1 (second series), stronger effect = lower value 0.935 | locus YJL115W, strain asf1, stronger effect = lower value 0.994 | locus YJL129C, strain trk1, stronger effect = lower value 0.935 | locus YJL134W, strain LCB3, stronger effect = lower value 1.01 | locus YJL154C, strain vps35, stronger effect = lower value 1.01 | locus YJL164C, strain tpk1, stronger effect = lower value 0.923 | locus YJL168C, strain set2, stronger effect = lower value 1.03 | locus YJL187C, strain SWE1 (second series), stronger effect = lower value 0.945 | locus YJR043C, strain POL32, stronger effect = lower value 0.991 | locus YJR066W, strain TOR1, stronger effect = lower value 0.866 | locus YJR075W, strain HOC1, stronger effect = lower value 0.933
